Screens deposited in PubChem BioAssay by several laboratories.
H9c2 protect = modulators protecting cardiomyocytes from myocardial damage; H9c2 cardiomyocytes, H2O2 injury protection, ATPLite, 2 h; protection from H2O2 cell death, % at 20 µM; 360,000 tested, 0.63% active;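 active = compounds giving at least 50% protection of heart cells from peroxide-induced death in the single-dose screen, raw or plate-pattern-corrected value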;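 note: 0% = DMSO wells with peroxide and 100% = DMSO wells without peroxide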
Calb FLC = affects C. albicans growth with fluconazole; C. albicans CaCi-2 (fluconazole-resistant clinical isolate) + fluconazole, Alamar Blue growth, 48 h; growth inhibition, % (concentration not given with the values); 300,000 tested, 0.57% active;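 active = growth inhibition above about 58% in most replicates, limit read from the data, passing the limit was not always enough; inconclusive = exactly half the replicates above a set limit; inactive = most replicates below a set limit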;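 note: all wells also contain fluconazole at 8 µg/ml as a sub-toxic cotreatment; 0% = median of DMSO wells and 100% = median of geldanamycin control wells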
KCC2 mod = modulators of human KCC2 chloride dependent transport; 190,000 tested, 2.2% active; B-score of Tl+ flux slope (higher = more flux/activation; lower = inhibition) at 10 µM; KCC2 cells, thallium flux FluoZin-2 fluorescence;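 active = thallium flux slope and its plate-corrected score both differing from the plate sample mean at a set confidence after two filtering rounds, in either direction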;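 note: slope of fluorescence scaled to starting intensity during 10 to 20 s after thallium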
PHOSPHO1 block = blocks human PHOSPHO1 phosphatase activity; inhibition, % at 13.3 µM; 290,000 tested, 1.1% active; AID 1565; recombinant PHOSPHO1, absorbance phosphatase assay; Q8TCT1; in the data active = inhibition above about 60%
Target sequence (Q8TCT1 whole entry, looked up): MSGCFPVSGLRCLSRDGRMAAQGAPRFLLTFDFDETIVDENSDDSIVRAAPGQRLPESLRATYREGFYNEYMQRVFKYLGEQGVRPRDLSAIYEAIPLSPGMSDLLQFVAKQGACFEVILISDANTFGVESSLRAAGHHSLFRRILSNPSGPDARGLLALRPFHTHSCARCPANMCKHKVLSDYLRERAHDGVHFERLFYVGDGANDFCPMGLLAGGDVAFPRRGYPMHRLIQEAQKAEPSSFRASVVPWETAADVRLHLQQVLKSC
Efflux pump mplx = blocks antifungal efflux pumps in multiplex yeast assay | inhibition, % at 10 µM | 330,000 tested, 0.44% active | S. cerevisiae Candida pump triplex, Nile Red efflux;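 active = plate passing quality check with inhibition over a set limit, or well fluorescence over plate mean plus 4 SD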;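 note: Nile Red retained in pooled yeast measured as flow cytometry median fluorescence; 0% = buffer negative control and 100% = Enniatin B positive control; higher means more Nile Red kept so more efflux inhibition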
Starred values were filed as active, the others as inactive; u = inconclusive; x = no result shown. Most compounds without a hit are left out; they make up all but 3.3% or so of the library.

SMILES	H9c2 protect	Calb FLC	KCC2 mod	PHOSPHO1 block	Efflux pump mplx
N=c1c2c(-c3ccccc3)c(-c3ccccc3)n(Cc3ccccc3)c2ncn1CCO	-22.3	96.6*	0.138	46.1	0.3
CCN(CC)C(=O)c1cccc(NC(=O)c2cc(C3CC3)nc3c2cnn3C(C)C)c1	-2.0	x	x	x	0.3
CCc1nc2ccc(C(=O)NCC3CCCCC3)cn2c1N(C)C(=O)c1cccc(OC)c1	2.4	x	x	x	x
C=CCOc1cccc(CNCc2ccncc2)c1	-6.2	-4.8	x	4.6	0.1
CCOC(=O)C(CC)(CCC(=O)O)c1csc(N)n1 (configuration not stated)	8.3	-2.9	x	18.6	0.3
COCCn1c(-c2ccc(Cl)cc2)cnc1SCC(=O)NCc1cccs1	5.0	x	-0.908	73.5*	0.1
N#Cc1ccc(NC(=O)Cn2cnc(S(=O)(=O)N3CCCCC3)c2)cc1	1.8	-3.3	x	47.9	0.3
Cc1ccc(-n2nnnc2SCC(=O)c2cc(C)n(CC3CCCO3)c2C)cc1 (configuration not stated)	-10.8	14.8	x	74.4*	0.2
COc1cc(CN(C)c2ncnc3sccc23)ccc1OC(F)F	-5.1	5.6	x	26.5	0.2
C/C(=N\Nc1nc(C)cc(C)n1)c1ccc(C)o1	2.1	22.5	0.00681	41.5	0.2
Cc1cc(-c2nn3c(-c4ccccc4)nnc3s2)c2ccccc2n1	64.3*	21.9	-0.618	41.6	0.0
CCCC[C@@H]1CNC(=S)N1CCc1cccc2ccccc12	-6.5	-8.1	0.855	-7.6	0.2
O=C(Nc1ccc(Cl)cc1)[C@@H]1[C@@H]2C(=O)N(c3ccc4ccccc4c3)C(=O)[C@@H]2[C@H]2C=CC=NN21	-6.7	-1.6	-0.555	75.7*	0.2
COc1ccccc1C(=O)Nc1nnc(-c2ccc(F)cc2)o1	44.2	21.8	0.223	-9.3	-0.1
CN1C[C@@H]2C(c3ccccc3)C3(c4ccc(C#N)cc4)CC2(C3)[C@H]1c1ccccc1 (some centres not stated)	-5.2	-35.3	0.0733	26.5	-0.1
COCCN1CSC(=S)N(Cc2ccco2)C1	-0.2	2.7	-0.0796	94.5*	-0.1
Cc1nc(N2CCN(S(=O)(=O)c3cccc4nonc34)CC2)c2c3c(sc2n1)CCCC3	48.7*	4.7	-0.158	-8.3	0.1
O=C(CCC(=O)OCCOc1ccccc1)OCCOc1ccccc1	1.1	x	x	x	x
O=C(O)c1ccc(-n2c(-c3ccc(Br)cc3)n[nH]c2=S)cc1	-5.5	-10.2	0.0108	102.7*	0.2
Cn1cc(CN2CCC(n3nccc3NC(=O)C3CCCC3)CC2)cn1	-1.6	-1.5	x	-15.8	-0.1
CSc1nc(N(C)CCO)c2sc3nc(-c4ccco4)c4c(c3c2n1)CCC4	-1.6	14.2	0.467	-76.7	0.5
CSc1nc2ccc(Nc3nc(N4CCOCC4)nc(N4CCOCC4)n3)cc2s1	69.5*	x	x	16.6	0.1
Cc1cc(C(=O)N/N=C/c2c(C)nn(-c3ccccc3)c2C)n[nH]1	18.2	3.2	0.422	20.3	-0.1
CC1CN(C(=O)Cn2cc(S(=O)(=O)CC(=O)N3CCOCC3)c3ccccc32)CC(C)O1 (configuration not stated)	5.8	2.9	x	65.8*	0.1
[O-][n+]1ccc(CC(O)(C(F)(F)F)C(F)(F)F)cc1	9.4	x	x	x	x
SMILES	H9c2 protect	Calb FLC	KCC2 mod	PHOSPHO1 block	Efflux pump mplx
CCSc1nnc(NC(=O)C2Cc3ccccc3CN2C(=O)c2ccco2)s1 (configuration not stated)	8.5	2.5	0.0107	61.0*	0.0
O=C(C1=C(O)C(=O)N(CCCN2CCOCC2)C1c1ccccn1)c1cc2ccccc2o1 (configuration not stated)	-0.8	-2.3	x	78.9*	0.0
Cc1cc2oc(=O)cc(CN3CCCc4ccccc43)c2cc1C	9.3	-5.5	-0.879	73.8*	0.1
CCCn1nnnc1COc1ccc(C(N)=O)cc1	2.2	0.5	x	-9.3	-0.1
CCCN1Cc2cccc(C(=O)Nc3ccc(CC)cc3)c2C1=O	-2.8	11.7	x	6.3	0.1
COc1cccc(CN2CCNC(=O)C2CC(=O)N(C)CC2CCOCC2)c1 (configuration not stated)	0.0	9.0	x	27.0	2.5
O=C(COC(=O)c1cc[n+]([O-])cc1)Nc1c(Cl)cccc1C(F)(F)F	5.3	0.0	x	x	-0.1
